Source: PubChem BioAssay (National Center for Advancing Translational Sciences (NCATS))
Shown are actives, neighbours in structure and some others; about 0.52% of the full set was active somewhere.
Vif-A3F inh = Vif-A3F binding inhibition. 0.2% of 390,000 active. Potency, µM (doses to about 46.1 µM), without a hit: at the highest dose activity, negative = active. AID 602313. HeLa A3F-eYFP + Vif (tagged APOBEC3F with the HIV-1 protein that degrades it), YFP fluorescence increase; further: % of control where 0% means no effect; nearly all actives have a fitted effect of over 65% in size
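HeLa cells stably expressing A3F-eYFP plus Vif, plated and incubated overnight at 37 deg C, then exposed to compounds overnight at 37 deg C. Blocked degradation read as raised yellow fluorescence (Ex 488/Em 500-530).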
PINK1 expr mod = modulators of PINK1 expression; 0.2% of 410,000 active; Potency, µM (titrated, usually from 76.6 µM), for inactives: at the top dose activation (PINK1 increase), usual class: activators; PINK1 immunofluorescence, high-content cytometry, 24 h; AID 624263; active means well fitted activation curve with a large enough effect; inconclusive means small, poorly fitted or top-dose-only effect; cell line not stated here; further: % of control where 0% means no effect; nearly all actives have a fitted effect of over 65% in size
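A stable cell line was treated with compounds at 5 concentrations for 24 hours, with CCCP as control. PINK1 levels and mitochondrial localization were measured by immunofluorescence with mitochondrial, cell and nuclear markers after fixation, read by laser-scanning cytometry.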
Epigenetic derep = derepresses silenced GFP reporter in murine cells. murine LDR cells, GFP reporter derepression, 30 h. Potency, µM (series often up to 53.9 µM), without a hit: at the top dose GFP activation, hits mostly activators. 0.2% of 280,000 active. AID 1865; further: % of control where 0% means no effect; nearly all actives have a fitted effect of over 60% in size
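Reporter derepression read as number of fluorescent GFP-positive objects, 20-120 um in size, counted by laser-scanning cytometer. Mouse LDR line with an epigenetically silenced CMV-GFP locus; compound incubation 30 h, 37 C.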
Vif-A3G inh = blocks the Vif interaction with human APOBEC3G | Q9HC16 | HeLa A3G-eYFP + Vif (tagged APOBEC3G with the HIV-1 protein that degrades it), YFP fluorescence, overnight | Potency, µM (titrated, usually from 46.1 µM), for the others: at the top dose activity, negative = active, usual class: inhibitors | 0.076% of 410,000 active | AID 602310; further: on the % scale 0 is the no-effect control and ±100 the full control effect; nearly all actives have a fitted effect of over 60% in size
Target sequence (Q9HC16 whole entry, looked up): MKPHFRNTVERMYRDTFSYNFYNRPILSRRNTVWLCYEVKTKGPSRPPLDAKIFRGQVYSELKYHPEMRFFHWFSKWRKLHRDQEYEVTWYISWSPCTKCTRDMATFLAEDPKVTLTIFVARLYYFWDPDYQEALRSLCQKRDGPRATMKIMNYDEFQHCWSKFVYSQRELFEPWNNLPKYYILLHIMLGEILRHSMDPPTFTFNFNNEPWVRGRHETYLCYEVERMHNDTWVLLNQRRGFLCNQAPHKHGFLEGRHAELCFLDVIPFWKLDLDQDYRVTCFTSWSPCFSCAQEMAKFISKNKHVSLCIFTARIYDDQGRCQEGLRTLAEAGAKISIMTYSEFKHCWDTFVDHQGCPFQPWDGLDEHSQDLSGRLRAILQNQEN
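HeLa cells stably expressing Vif and C-terminally eYFP-tagged A3G, seeded overnight at 37 deg C, then exposed to compound by pintool overnight at 37 deg C. Rise in yellow fluorescence (Ex 488/Em 500-530, Acumen) marks blocked Vif-driven A3G degradation.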
* = called active by the depositor; [ ] = remark or other dose. Unless noted, the call rests on the fitted dose curve; in most records, active means well fitted curve in the direction sought with a large enough effect; inconclusive means small, poorly fitted or top-dose-only effect, or another doubt; inactive means no such curve, though single readings can be large; an effect the other way counts as inactive or inconclusive. Potency means the concentration at half of the fitted maximal effect.

Results for O=C(Nc1cccc(C(=O)OCc2cc(=O)n3nc(C4CC4)sc3n2)c1)c1cccc(Cl)c1 ?
Vif-A3F inh: -5%; PINK1 expr mod: 0%; Epigenetic derep: 16µM*; Vif-A3G inh: -5%

Results for c1coc(-c2ccccc2CN2CCOc3ccc(CN4CCOCC4)cc3C2)c1 ?
PINK1 expr mod: 1%

How did COc1cc(/C=C(/C#N)c2nc3ccccc3[nH]2)ccc1Oc1ncccc1[N+](=O)[O-] do in these assays?
Vif-A3F inh: -2%; PINK1 expr mod: 7.9µM*; Epigenetic derep: 16%; Vif-A3G inh: inconclusive

What do the screens show for `Cc1ccc(NC(=O)c2ccccc2NS(=O)(=O)c2ccc(Cl)s2)cc1`?
Vif-A3F inh: -21%; PINK1 expr mod: 20µM*; Epigenetic derep: -1%; Vif-A3G inh: -6%

Results for NC(=S)n1[nH]c(-c2ccc([N+](=O)[O-])cc2)c(N=Nc2ccccc2[N+](=O)[O-])c1=O ?
Vif-A3F inh: 2%; PINK1 expr mod: 4%; Epigenetic derep: 0%; Vif-A3G inh: 1%

How did O=C(CSc1nc2ccccc2c(=O)n1Cc1ccccc1)NCc1ccco1 do in these assays?
Vif-A3F inh: -8%; PINK1 expr mod: 5.6µM*; Epigenetic derep: 0%; Vif-A3G inh: 0%

How did O=C1S/C(=C/c2ccc(N3CCOCC3)o2)C(=O)N1Cc1c(F)cccc1Cl do in these assays?
Vif-A3F inh: inconclusive; PINK1 expr mod: inconclusive; Epigenetic derep: 2.5µM*; Vif-A3G inh: 4µM*

Results for O=C(NCC1Cc2cc(F)cc(-c3cnccn3)c2O1)c1cccc(Cl)c1 (stereo not given) ?
PINK1 expr mod: 0%

What do the screens show for `N=c1ccn(Cc2ccc(Cl)c(Cl)c2)cc1`?
Vif-A3F inh: 7%; PINK1 expr mod: 40µM*; Epigenetic derep: 0%; Vif-A3G inh: -3%

How did Nc1[nH]c2cc([N+](=O)[O-])ccc2c1-c1ccccn1 do in these assays?
Vif-A3F inh: 10µM*; PINK1 expr mod: 9%; Vif-A3G inh: inconclusive

What do the screens show for `CC[n+]1ccc(/C=C/c2ccc(N(C)C)cc2)c2ccccc21`?
Vif-A3F inh: -3%; PINK1 expr mod: inconclusive; Epigenetic derep: 12%; Vif-A3G inh: 9%

Results for CCC1C2CN(C(C)=O)CC=C2C(C#N)=C(N)C1(C#N)C#N (stereo not given) ?
Vif-A3F inh: 1%; PINK1 expr mod: -1%; Epigenetic derep: -1%; Vif-A3G inh: -1%

What do the screens show for `COc1ccc2nc(NC(=S)NC(=O)c3ccco3)sc2c1`?
Vif-A3F inh: 10µM*; PINK1 expr mod: -2%; Epigenetic derep: 0%; Vif-A3G inh: 0%

Results for COc1ccc(CCNC(=O)c2ccc(Cn3c(SCC(=O)NCCC(C)C)nc4cc5c(cc4c3=O)OCO5)cc2)cc1OC ?
Vif-A3F inh: 7%; PINK1 expr mod: -1%; Epigenetic derep: -1%; Vif-A3G inh: 5%

How did CC(C)c1cccc(-c2ccc3c(c2)S(=O)(=O)c2cccc(C(=O)NCc4ccccc4)c2C3=O)c1 do in these assays?
Vif-A3F inh: 10µM*; PINK1 expr mod: 10%; Vif-A3G inh: 2%

How did C=CCN1C(=O)/C(=C/c2ccc(OC(C)=O)c(OCC)c2[N+](=O)[O-])SC1=S do in these assays?
Vif-A3F inh: inconclusive; PINK1 expr mod: 4.5µM*; Epigenetic derep: -3%; Vif-A3G inh: -1%

What do the screens show for `CCOC(=O)c1ccc(Nc2nnc(C(C)(C)C)c(=O)[nH]2)cc1`?
Vif-A3F inh: 3%; PINK1 expr mod: 25µM*; Epigenetic derep: inconclusive; Vif-A3G inh: -15%

What do the screens show for `O=C1c2cccc3c([N+](=O)[O-])ccc(c23)C(=O)N1c1ccc(Cl)cn1`?
Vif-A3F inh: inconclusive; PINK1 expr mod: -1%[38.3 µM]; Epigenetic derep: 14µM*; Vif-A3G inh: 8%

How did COC(=O)c1c(OCCN2CCCCC2)cc(=O)n2c1CCN(Cc1cccc3nccnc13)CC2 do in these assays?
PINK1 expr mod: 0%

How did CC(C)Oc1ccc(F)cc1-c1cc(C(=O)NCc2cc(C(F)(F)F)cc(C(F)(F)F)c2)[nH]n1 do in these assays?
PINK1 expr mod: 35µM*; Vif-A3G inh: -2%

Results for COc1cccc(Cc2nc3cccnc3n2C2CCN(C(=O)c3n[nH]c4c3CCCC4)CC2)c1 ?
PINK1 expr mod: 1%

How did O=C(CCN1C(=O)/C(=C/C=C/c2ccccc2)SC1=S)Nc1cccnc1 do in these assays?
Vif-A3F inh: -5%; PINK1 expr mod: 3%; Epigenetic derep: 2%; Vif-A3G inh: -17%

What do the screens show for `O=C(Nc1ccc(OCC(F)(F)C(F)F)c(C(F)(F)F)c1)c1ccccc1`?
Vif-A3F inh: 5%; PINK1 expr mod: 2%; Vif-A3G inh: 7%

Results for CN1CCCN(C(=O)[C@@H]2C[C@@H](Sc3nc4ccccc4[nH]3)CN2Cc2ccc(OC(F)(F)F)cc2)CC1 ?
PINK1 expr mod: 0%

What do the screens show for `O=C(Nc1ccc2c(c1)OCCO2)c1ccco1`?
Vif-A3F inh: -4%; PINK1 expr mod: 11µM*; Epigenetic derep: -2%; Vif-A3G inh: 2%

Results for Cc1ccn(CCC(=O)NCC2Cc3cc(Cl)cc(-c4ccc5[nH]ccc5c4)c3O2)n1 (stereo not given) ?
PINK1 expr mod: 3%

What do the screens show for `C=C(C(=O)c1ccccc1)C(C)C(=C)C(=O)c1ccccc1`?
Vif-A3F inh: inconclusive; PINK1 expr mod: 12%; Epigenetic derep: 0%; Vif-A3G inh: 5µM*

How did CC1=CC(C)(C)Nc2ccc(OC(=O)CCN3C(=O)c4ccccc4C3=O)cc21 do in these assays?
Vif-A3F inh: inconclusive; PINK1 expr mod: -1%; Epigenetic derep: inconclusive; Vif-A3G inh: 11µM*

Results for CCN1CCc2c(sc(-n3cccc3)c2C(C)NC(=O)Nc2ccc(C(=O)OC)cc2)C1 (stereo not given) ?
Vif-A3F inh: 22µM*; PINK1 expr mod: 5%; Epigenetic derep: 8%; Vif-A3G inh: inconclusive

Results for COc1cccc(N=C2NC(=O)/C(=C/c3cc([N+](=O)[O-])ccc3O)S2)c1 ?
Vif-A3F inh: 25µM*; PINK1 expr mod: 0%; Vif-A3G inh: inconclusive

What do the screens show for `Cc1c(C(=O)N(CCO)C(C)C)cnn1-c1ncc2c(n1)-c1ccccc1CCC2`?
PINK1 expr mod: 0%

Results for COc1cccc(CN2C(=O)NC(C)(C3CCN(Cc4ccc(C)o4)CC3)C2=O)c1OC (stereo not given) ?
PINK1 expr mod: 0%

Results for CCOC(=O)[C@@H]1[C@H]2COc3cc(OC)ccc3[C@H]2N2C(=O)N(c3ccc(C(F)(F)F)cc3)C(=O)[C@]12C ?
Vif-A3F inh: -10%; PINK1 expr mod: 40µM*; Vif-A3G inh: -1%
